Test [1] concerns the target Dual specificity protein kinase CLK4 (Homo sapiens) (UniProt Q9HAZ1). Description: qHTS Assay for Inhibitors of CDC-like Kinase 4 (ADP-Glo Assay) (AID 1771). Note: nearly all actives have a fitted effect of over 70% in size. Note: potency is the fitted concentration of half-maximal effect. The essentials: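 Clk4 (25 nM) was incubated 1 hr at room temperature with 100 uM RS repeat peptide and 1 uM ATP in buffer with 2 mM MgCl2, 0.5 mM EGTA, 2.5 mM DTT. ADP formed was quantified by ADP-Glo luminescence.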
In general terms: qHTS replaces the single test concentration by a dilution series.

Test [2] shares this target. Description: qHTS Assay for Inhibitors of CDC-like Kinase 4 (ADP-FP Assay) (AID 1795). Note: nearly all actives have a fitted effect of over 60% in size. Note: potency is the fitted concentration of half-maximal effect. The essentials: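 Recombinant human Clk4 (6.25 nM) phosphorylated RS repeat peptide (100 uM) with 1 uM ATP in Tris pH 7.5/MgCl2/EGTA/DTT/Triton buffer for one hour. ADP was quantified by Transcreener competitive fluorescence polarization against an ADP calibration curve.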
Test [3] concerns the target DNA repair nuclease/redox regulator APEX1 (Homo sapiens) (UniProt P27695). Description: qHTS Validation Assay for Inhibitors of the Human Apurinic/apyrimidinic Endonuclease 1 (APE1) (AID 1705;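 note: TAMRA fluorescence gain over two minutes as APE1 cuts a quenched THF abasic duplex; series mostly up to about 57 µM; % is set by controls: 0 for no effect and ±100 for the full control effect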). The essentials:
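Human APE1 was preincubated with compound for 15 min at room temperature, then 50 nM (final) THF-abasic double-stranded DNA substrate bearing 5'-TAMRA and 3'-BHQ-2 was added. Incision-driven fluorescence rise (ex 525/em 598 nm) was read kinetically.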

The nature of test [4]: Counterscreen for APE1 Inhibitors: Fluorescent Dye Displacement Validation Assay (AID 1707).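 Note: plate controls were ThO with dsDNA and no compound for no effect and ThO without dsDNA for full effect.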 The method in brief: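 ThO 250 nM + dsDNA 50 nM (THF abasic site, 5'-TAMRA), Tris-HCl pH7.5/50mM NaCl/2 mM MgCl2/0.01% Tween-20; compounds pin-transferred; ex 480/em 540 nm endpoint. Neutral = no compound; no-DNA ThO wells = negative control.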
Background: A counterscreen serves to expose hits that act by an unwanted route or on another target.

Test [5] is described as follows: qHTS for differential inhibitors of proliferation of Plasmodium falciparum line 3D7 (AID 1876). Note: potency is the fitted concentration of half-maximal effect.
Test [6] is described as follows: qHTS for differential inhibitors of proliferation of Plasmodium falciparum line Dd2 (AID 1882). Note: nearly all actives have a fitted effect of over 65% in size. Note: potency is the fitted concentration of half-maximal effect. The following applies: Potency: Plasmodium falciparum Dd2 proliferation inhibition. The method in brief:
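SYBR Green I DNA fluorescence read-out, ex 485/em 535 nm. Signals were normalized to 0.29 uM artemisinin and DMSO wells, then corrected using vehicle-only plates flanking each stack. Parasite growth ran 72 h in erythrocytes before lysis.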

Test [7] can be described thus: qHTS for differential inhibitors of proliferation of Plasmodium falciparum line W2 (AID 1883).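 Note: parasites grown with compound for 72 h before lysis and staining.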 Note: potency is the fitted concentration of half-maximal effect. As to conditions: Potency: Plasmodium falciparum W2 proliferation inhibition.
Test [8] concerns the target ATP-dependent DNA helicase Q1 (Homo sapiens) (UniProt P46063). Description: qHTS Validation Assay for Inhibitors of RecQ-Like Dna Helicase 1 (RECQ1) (AID 2353).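 Note: plate controls were DMSO vehicle for no effect and enzyme-free control for full effect.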 The method in brief: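 50 nM RECQ1T1 preincubated 15 min with compound in Tris pH 8.0 buffer with MgCl2, DTT, Tween-20 and 2.5 ug/ml poly(dI-dC); started with 200 nM TAMRA/BHQ-2 forked duplex and 2 mM ATP. Unwinding read as fluorescence (525/598 nm), two reads 2 h apart.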

Test [9] addresses M-phase phosphoprotein 8 (Homo sapiens) (UniProt Q99549). Description: qHTS Validation Assay for Inhibitors for MPP8 Chromodomain Interactions with Methylated Histone Tails (AID 488949). Note: nearly all actives have a fitted effect of over 55% in size. Note: potency is the fitted concentration of half-maximal effect. The method in brief: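 MPP8 (50 nM) was preincubated with biotinylated H3(1-18)K9me3 peptide (50 nM) in PBS pH 7.4, 0.01% Tween-20 for 30 min at room temperature, then with compounds for 30 min; binding was detected by AlphaScreen.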

Test [10] deals with Transient receptor potential cation channel subfamily V member 1 (Homo sapiens) (UniProt Q8NER1). Description: HTS Assay for Compounds that Act as Enhancers of the Vanilloid Receptor 1 (AID 488979). Note: 0% is about no effect. The essentials:
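TRPV1-expressing cells loaded with Fluo-8 calcium dye; compounds added and calcium influx read kinetically for 3 min (agonist phase), then capsaicin at EC20 added and read 2 min more for enhancement. Fluorescence ex 480/em 520 nm.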

Test [11] concerns the target Thyrotropin receptor (Homo sapiens) (UniProt P16473). Description: qHTS Assay for Antagonists of the Thyroid Stimulating Hormone Receptor (AID 488980). Note: series mostly up to about 58 µM; 0% is about no effect. The essentials: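 HEK293 cells transfected with human TSHR, suspended in HEPES-buffered HBSS with 70 uM RO 20-1724, were treated with compounds plus TSH at EC80 (4 nM final). cAMP was measured by competitive HTRF (cryptate anti-cAMP antibody, cAMP-d2 acceptor).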

The target of test [12] is Thyrotropin-releasing hormone receptor (Homo sapiens) (UniProt P34981). Description: qHTS for Small Molecule Agonists and Allosteric Enhancers of Human TRH Receptor: Validation Screen for Agonists (AID 493127;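 active = calcium activation more than 3 SD above the typical response in the agonist read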;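 note: intracellular calcium rise by fluo-8 fluorescence before TRH EC20 addition; 0% is about no effect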). The following applies: TRH receptor agonist cell assay; at 2 µM; active compounds read high. The method in brief:
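TRHR-expressing cells were plated overnight in serum-containing medium, then loaded with fluo-8 calcium dye at room temperature for 30 min–1.5 h. After a 10 s baseline, compound was pin-transferred and calcium fluorescence (ex 480/em 530) read kinetically for agonist response.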

Test [13] addresses Galactokinase (Homo sapiens) (UniProt P51570). Description: qHTS Validation Assay for Inhibitors of Human Galactokinase (GALK) (AID 493189). Note: 0% is about no effect. The essentials: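 GALK (5 nM) with 35 uM ATP and 100 uM galactose in HEPES pH8.0, MgCl2, NaCl, DTT, BSA; 1 h at room temperature. Residual ATP read by Kinase-Glo Plus luminescence after 10 min.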
For test [14], the target named is Voltage-gated inwardly rectifying potassium channel KCNH2 (Homo sapiens) (UniProt Q12809). Description: qHTS Assay for Small Molecule Inhibitors of the Human hERG Channel Activity (AID 588834).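 Note: lower thallium flux fluorescence means stronger hERG block; nearly all actives have a fitted effect of over 50% in size.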 Note: potency is the fitted concentration of half-maximal effect. The method in brief:
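U2OS cells transduced with hERG via BacMam (MOI ~100), plated 2000/well, loaded with FluxOR thallium dye, compound ~10 min, then stimulation buffer; fluorescence decrease read kinetically; AC50 from Hill fits.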

Test [15] is described as follows: qHTS for differential inhibitors of proliferation of Plasmodium falciparum line HB3 (AID 1886).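 Note: parasites grown with compound for 72 h before SYBR Green readout.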 Note: potency is the fitted concentration of half-maximal effect. The following applies: Potency: Plasmodium falciparum HB3 proliferation inhibition.
Test [16] in a line: Quantitative high throughput screen for delayed death inhibitors of the malarial parasite plastid, 96 hour incubation (AID 488745). Note: nearly all actives have a fitted effect of over 70% in size. Note: potency is the fitted concentration of half-maximal effect. The essentials: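 P. falciparum carrying an integrated firefly luciferase reporter, grown in erythrocytes (2% hematocrit, 0.1% parasitemia final) in RPMI 1640/0.5% Albumax, was exposed to compound for 96 h (two generations) at 37 C, 5% CO2. Luminescence decrease indicated growth inhibition.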

The target of test [17] is DNA dC->dU-editing enzyme APOBEC-3G (Homo sapiens) (UniProt Q9HC16). Description: qHTS for inhibitors of Vif-A3G interactions: Validation (AID 588379). Note: 0% is about no effect. The essentials:
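HeLa cells stably expressing Vif and A3G-eYFP, 700 cells/well, incubated overnight at 37 deg C, then exposed to compound overnight at 37 deg C. Inhibition of Vif-mediated degradation read as increased yellow fluorescence (Ex 488/Em 500-530) by laser-scanning cytometry.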

Among the data in PubChem BioAssay (NCATS) are Potency, outcome and activation values, retold here.

A number with no mark means an inactive call. Records with an inconclusive call do not appear. Activity calls are given as the source filed them. Unless noted, calls come from the whole dose curve; as a rule, active = well fitted curve in the direction sought with a large enough effect; inconclusive = small, poorly fitted or top-dose-only effect, or another doubt; inactive = no such curve, though single readings can be large; an effect the other way counts as inactive or inconclusive.

Chain of Thyrotropin receptor (Homo sapiens) (P16473 whole entry, looked up): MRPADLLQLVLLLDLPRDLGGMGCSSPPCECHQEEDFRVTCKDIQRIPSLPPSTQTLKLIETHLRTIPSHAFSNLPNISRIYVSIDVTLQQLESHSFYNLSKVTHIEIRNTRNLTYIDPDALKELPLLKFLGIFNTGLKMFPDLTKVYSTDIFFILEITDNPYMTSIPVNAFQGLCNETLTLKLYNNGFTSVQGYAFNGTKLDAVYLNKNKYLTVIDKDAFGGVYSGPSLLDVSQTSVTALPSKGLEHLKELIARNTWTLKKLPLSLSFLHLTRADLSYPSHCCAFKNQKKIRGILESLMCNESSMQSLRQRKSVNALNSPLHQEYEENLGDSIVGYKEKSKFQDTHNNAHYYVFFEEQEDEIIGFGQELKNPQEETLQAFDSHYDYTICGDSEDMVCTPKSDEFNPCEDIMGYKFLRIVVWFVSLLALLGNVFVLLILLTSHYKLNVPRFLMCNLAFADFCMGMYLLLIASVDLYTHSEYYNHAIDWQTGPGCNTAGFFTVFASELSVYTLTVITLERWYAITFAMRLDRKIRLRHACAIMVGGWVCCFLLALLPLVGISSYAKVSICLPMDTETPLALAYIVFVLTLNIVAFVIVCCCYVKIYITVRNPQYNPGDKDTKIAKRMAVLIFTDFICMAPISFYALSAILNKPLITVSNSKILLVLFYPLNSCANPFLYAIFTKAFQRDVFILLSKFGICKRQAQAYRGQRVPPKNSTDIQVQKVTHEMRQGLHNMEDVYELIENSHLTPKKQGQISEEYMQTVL
Chain of Galactokinase (Homo sapiens) (P51570 whole entry, looked up): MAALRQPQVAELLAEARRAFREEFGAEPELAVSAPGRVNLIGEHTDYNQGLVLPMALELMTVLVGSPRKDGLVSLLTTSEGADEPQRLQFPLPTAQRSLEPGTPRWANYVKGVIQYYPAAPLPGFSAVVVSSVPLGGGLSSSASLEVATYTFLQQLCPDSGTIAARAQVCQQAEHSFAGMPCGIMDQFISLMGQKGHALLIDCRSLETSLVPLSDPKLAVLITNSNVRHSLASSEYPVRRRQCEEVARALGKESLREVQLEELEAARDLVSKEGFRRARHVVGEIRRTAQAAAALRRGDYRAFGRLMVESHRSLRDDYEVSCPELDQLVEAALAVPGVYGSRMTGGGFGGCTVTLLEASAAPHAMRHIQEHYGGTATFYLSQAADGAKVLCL
Chain of Thyrotropin-releasing hormone receptor (Homo sapiens) (P34981 whole entry, looked up): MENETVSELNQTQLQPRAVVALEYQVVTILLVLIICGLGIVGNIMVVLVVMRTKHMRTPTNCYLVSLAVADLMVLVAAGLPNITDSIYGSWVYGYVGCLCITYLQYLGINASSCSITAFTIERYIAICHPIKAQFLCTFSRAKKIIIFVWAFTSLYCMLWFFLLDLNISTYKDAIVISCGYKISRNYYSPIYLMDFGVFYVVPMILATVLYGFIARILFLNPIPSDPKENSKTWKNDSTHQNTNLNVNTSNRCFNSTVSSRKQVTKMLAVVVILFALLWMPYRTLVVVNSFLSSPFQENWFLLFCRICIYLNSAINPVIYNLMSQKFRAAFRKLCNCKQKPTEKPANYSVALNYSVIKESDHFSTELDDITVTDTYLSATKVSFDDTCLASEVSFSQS
Chain of M-phase phosphoprotein 8 (Homo sapiens) (Q99549 whole entry, looked up): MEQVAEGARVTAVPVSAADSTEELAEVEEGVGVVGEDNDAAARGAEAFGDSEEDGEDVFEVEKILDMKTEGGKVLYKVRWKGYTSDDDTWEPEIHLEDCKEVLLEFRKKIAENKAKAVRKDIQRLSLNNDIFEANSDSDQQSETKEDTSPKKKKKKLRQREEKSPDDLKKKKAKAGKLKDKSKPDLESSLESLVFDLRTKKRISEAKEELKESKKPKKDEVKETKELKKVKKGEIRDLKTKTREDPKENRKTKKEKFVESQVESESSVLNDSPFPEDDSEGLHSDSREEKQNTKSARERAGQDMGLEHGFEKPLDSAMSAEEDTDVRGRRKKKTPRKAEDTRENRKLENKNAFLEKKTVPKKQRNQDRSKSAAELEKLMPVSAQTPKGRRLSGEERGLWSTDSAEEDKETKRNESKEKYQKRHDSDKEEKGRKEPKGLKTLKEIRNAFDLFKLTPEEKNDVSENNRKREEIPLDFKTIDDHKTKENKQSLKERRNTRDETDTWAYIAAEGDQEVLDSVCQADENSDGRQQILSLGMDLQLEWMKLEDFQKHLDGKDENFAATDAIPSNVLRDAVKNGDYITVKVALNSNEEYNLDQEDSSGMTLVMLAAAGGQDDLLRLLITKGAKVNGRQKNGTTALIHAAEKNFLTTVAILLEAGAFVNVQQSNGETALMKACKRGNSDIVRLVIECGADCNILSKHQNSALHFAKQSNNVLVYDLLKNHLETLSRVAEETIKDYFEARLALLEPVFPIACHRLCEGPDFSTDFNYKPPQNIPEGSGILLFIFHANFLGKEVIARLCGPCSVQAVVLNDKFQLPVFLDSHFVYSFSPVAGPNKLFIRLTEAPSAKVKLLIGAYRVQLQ
Chain of Transient receptor potential cation channel subfamily V member 1 (Homo sapiens) (Q8NER1 whole entry, looked up): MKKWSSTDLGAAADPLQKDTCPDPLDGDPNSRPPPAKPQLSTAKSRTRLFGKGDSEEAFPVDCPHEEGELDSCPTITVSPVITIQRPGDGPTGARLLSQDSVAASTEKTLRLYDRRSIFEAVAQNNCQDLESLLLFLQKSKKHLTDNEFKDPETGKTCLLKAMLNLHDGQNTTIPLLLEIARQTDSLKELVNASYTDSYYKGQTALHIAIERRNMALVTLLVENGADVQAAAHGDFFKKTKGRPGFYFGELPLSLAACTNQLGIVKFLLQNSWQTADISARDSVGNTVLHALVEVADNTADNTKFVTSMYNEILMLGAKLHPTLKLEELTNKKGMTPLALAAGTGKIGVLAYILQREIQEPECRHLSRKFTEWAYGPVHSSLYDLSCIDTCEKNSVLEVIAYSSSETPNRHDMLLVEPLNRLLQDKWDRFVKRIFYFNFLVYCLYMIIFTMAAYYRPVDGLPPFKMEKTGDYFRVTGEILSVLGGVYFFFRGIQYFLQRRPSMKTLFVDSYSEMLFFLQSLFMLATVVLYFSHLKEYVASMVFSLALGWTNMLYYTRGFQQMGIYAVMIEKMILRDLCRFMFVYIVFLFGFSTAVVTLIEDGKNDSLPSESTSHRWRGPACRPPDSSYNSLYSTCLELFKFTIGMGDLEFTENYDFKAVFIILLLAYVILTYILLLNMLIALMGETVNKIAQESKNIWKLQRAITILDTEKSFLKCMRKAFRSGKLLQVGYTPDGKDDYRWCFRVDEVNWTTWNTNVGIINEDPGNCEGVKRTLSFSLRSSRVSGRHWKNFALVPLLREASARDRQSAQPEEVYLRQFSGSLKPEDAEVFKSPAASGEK
Chain of DNA repair nuclease/redox regulator APEX1 (Homo sapiens) (P27695 whole entry, looked up): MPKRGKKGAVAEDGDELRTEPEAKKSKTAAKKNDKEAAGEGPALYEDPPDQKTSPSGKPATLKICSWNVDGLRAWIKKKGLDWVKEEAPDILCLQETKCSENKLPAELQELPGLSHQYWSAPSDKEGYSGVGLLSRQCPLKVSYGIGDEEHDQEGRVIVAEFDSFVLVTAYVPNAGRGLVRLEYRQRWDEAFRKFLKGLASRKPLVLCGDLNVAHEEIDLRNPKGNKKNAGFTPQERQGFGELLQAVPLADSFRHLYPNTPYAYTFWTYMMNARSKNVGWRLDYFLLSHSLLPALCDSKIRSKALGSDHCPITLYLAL
Chain of ATP-dependent DNA helicase Q1 (Homo sapiens) (P46063 whole entry, looked up): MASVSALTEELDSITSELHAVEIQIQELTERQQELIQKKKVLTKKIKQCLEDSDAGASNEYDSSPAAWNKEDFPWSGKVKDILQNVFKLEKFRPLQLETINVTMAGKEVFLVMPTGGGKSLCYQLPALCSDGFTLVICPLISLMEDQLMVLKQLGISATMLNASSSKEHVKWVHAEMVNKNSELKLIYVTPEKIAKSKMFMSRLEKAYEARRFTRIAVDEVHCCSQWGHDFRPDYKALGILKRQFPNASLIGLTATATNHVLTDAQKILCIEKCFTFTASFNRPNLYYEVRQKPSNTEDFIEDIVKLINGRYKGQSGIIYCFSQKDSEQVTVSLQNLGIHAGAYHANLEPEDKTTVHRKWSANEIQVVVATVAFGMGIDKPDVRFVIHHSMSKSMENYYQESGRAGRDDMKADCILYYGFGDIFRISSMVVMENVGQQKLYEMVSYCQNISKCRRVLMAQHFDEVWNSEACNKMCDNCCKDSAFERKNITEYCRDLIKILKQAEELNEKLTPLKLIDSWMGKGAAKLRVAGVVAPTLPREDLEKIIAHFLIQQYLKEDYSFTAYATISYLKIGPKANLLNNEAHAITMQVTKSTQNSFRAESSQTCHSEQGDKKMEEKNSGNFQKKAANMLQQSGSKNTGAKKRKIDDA
Chain of Dual specificity protein kinase CLK4 (Homo sapiens) (Q9HAZ1 whole entry, looked up): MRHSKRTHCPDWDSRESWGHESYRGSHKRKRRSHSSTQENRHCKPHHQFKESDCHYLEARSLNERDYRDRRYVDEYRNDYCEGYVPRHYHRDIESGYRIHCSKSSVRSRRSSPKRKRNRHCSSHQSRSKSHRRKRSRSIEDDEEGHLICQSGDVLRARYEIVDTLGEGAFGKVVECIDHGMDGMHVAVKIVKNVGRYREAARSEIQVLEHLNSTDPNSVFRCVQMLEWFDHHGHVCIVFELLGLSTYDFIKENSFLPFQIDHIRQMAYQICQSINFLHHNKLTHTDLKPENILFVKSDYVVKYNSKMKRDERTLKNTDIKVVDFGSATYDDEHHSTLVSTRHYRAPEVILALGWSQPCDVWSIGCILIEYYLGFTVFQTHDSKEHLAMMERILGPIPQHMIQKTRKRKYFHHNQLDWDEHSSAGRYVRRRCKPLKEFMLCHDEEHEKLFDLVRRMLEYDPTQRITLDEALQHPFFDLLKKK

Consider `CN1CCN(c2ncc3nc(-c4ccccc4)c(=O)n(C)c3n2)CC1`, for which the Potency result in test [1] and in [2] was “inactive” throughout.

For the compound `N#CCCn1c(=O)c(-c2cc(F)cc(F)c2)nc2cnc(Oc3ccccc3)nc21`, the Potency result in test [1] and in test [2] was “inactive” throughout.

For the compound `Clc1ccccc1-c1nc(NC2CCNCC2)c2ccccc2n1`, the Potency in test [1] and in [2] was 12.6 µM (active) throughout.

`COc1ccc2c(c1OC)C(=O)OC2C1c2c(cc3c(c2OC)OCO3)CCN1C` (stereo not given): the compound was called inactive in test [3], in test [4], in test [8], in test [10], in [11] and in test [13]. Further, the Potency was 12.6 µM (active) in test [5] and 14.1 µM (active) in test [7]. Also, the Potency entry in [6], in [9] and in test [14] was “inactive” each time. In addition, the activation in test [12] was -4.69%.

For the compound `CN(C)CCCO[C@H]1C([C@H](O)CO)O[C@@H]2OC(C)(C)O[C@@H]21` (stereo not given in full), the call in test [3], in test [4], in [8], in test [10] and in [13] was inactive. Also, the Potency result in test [5], in [6], in [7], in test [15], in test [16] and in test [9] was “inactive” throughout. In test [14], the Potency result was “inactive”. For the same compound, the activation in test [12] was 0.75%.

For `COCCn1c(=O)c(-c2cccc(C#N)c2)nc2cnc(N3CCN(C)CC3)nc21`, the Potency result in test [1] and in [2] was “inactive” in each case.

On to `CC#C[C@]1(O)CC[C@H]2C3CCC4=CC(=O)CCC4=C3[C@@H](c3ccc(N(C)C)cc3)C[C@@]21C` (stereo not given in full), for which the compound was classed as inactive in test [3], in test [4], in test [8], in test [10], in test [11] and in test [13]. In addition, the Potency in test [5] is 10 µM (active); in [7], 5.01 µM (active); in test [15], 12.6 µM (active); in test [16], 11.7 µM (active); in [9] it was 15.8 µM (active). The activation in test [12] is 28.5%.

For the compound `CC1(C)[C@@H](O)CC[C@]2(C)C3C(=O)C=C4C5C[C@@](C)(C(=O)O)CC[C@]5(C)CC[C@@]4(C)[C@]3(C)CC[C@@H]12` (stereo not given in full), in [17], the compound was called inactive.

Turning to `CN1CCc2c(cc(O)c(O)c2Cl)C(c2cccc(Cl)c2)C1` (stereo not given), the compound was called inactive in test [3], in [4], in [8], in test [10], in test [11] and in [13]. Also, the Potency is 3.55 µM (active) in [5]; 11.2 µM (active) in test [6]; 5.01 µM (active) in test [7]; 8.91 µM (active) in test [15]; 18.5 µM (active) in test [16]; 39.8 µM (active) in test [9]. Besides, the Potency in test [14] was 12.6 µM (active). For the same compound, the activation in [12] is 0.0625%.
